Results from PubChem BioAssay AID1159580 (chemical genetic matrix, 2015).
The whole screen tested about 5,500 compounds, of which about 2,000 (36%) were called active. About 18% were inconclusive and are not listed. Rule as the data show it: active = normalized growth mostly below about 0.91 (no sharp cut-off); inconclusive = no clear call, values can overlap the other calls; inactive = mostly above about 0.92. The list shows a part of the results.

Assay: chemical genetic growth profiling, strain panel (AID 1159580);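 also: tested at 20 µM; growth read once vehicle control cultures reached saturation at 30 °C; 1 = growth at the plate median or of vehicle wells; lower values mean less growth of the strain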
Conditions: S. cerevisiae deletion strains, growth OD
[1] = locus YAL013W, strain DEP1, hits give low values
[2] = locus YBR229C, strain ROT2, hits give low values
[3] = locus YDL101C, strain DUN1, hits give low values
[4] = locus YDL134C, strain PPH21, hits give low values
[5] = locus YDR150W, strain NUM1, hits give low values
[6] = locus YEL061C, strain CIN8, hits give low values
[7] = locus YGR078C, strain PAC10, hits give low values
[8] = locus YHR030C, strain SLT2, hits give low values
[9] = locus YHR087W, strain rtc3, hits give low values
[10] = locus YJR043C, strain POL32, hits give low values
[11] = locus YJR075W, strain HOC1, hits give low values
[12] = locus YLR039C, strain RIC1, hits give low values
[13] = locus YLR058C, strain SHM2 (second series), hits give low values
[14] = locus YLR085C, strain ARP6, hits give low values
[15] = locus YLR262C, strain YPT6, hits give low values
[16] = locus YML094W, strain GIM5, hits give low values
[17] = locus YMR219W, strain ESC1, hits give low values
[18] = locus YMR263W, strain SAP30, hits give low values
[19] = locus YMR307W, strain GAS1, hits give low values
[20] = locus YNL128W, strain TEP1, hits give low values
[21] = locus YNL153C, strain GIM3, hits give low values
[22] = locus YNL298W, strain CLA4 (second series), hits give low values
[23] = locus YNL322C, strain KRE1, hits give low values
[24] = locus YNR030W, strain Alg12, hits give low values
[25] = locus YPL055C, strain LGE1, hits give low values
[26] = locus YPL241C, strain CIN2, hits give low values
[27] = locus YPR135W, strain CTF4, hits give low values

Measured: normalized growth

CC(=O)Nc1ccc(C(F)(F)F)cc1Br
inactive: [1] 1 | [2] 1.01 | [3] 0.979 | [4] 0.98 | [5] 0.862 | [6] 0.967 | [7] 0.993 | [8] 0.896 | [9] 1.05 | [10] 0.932 | [11] 0.99 | [12] 1 | [13] 0.972 | [14] 0.933 | [15] 1 | [16] 0.996 | [17] 0.999 | [18] 0.965 | [19] 1.06 | [20] 0.964 | [21] 0.994 | [22] 0.957 | [23] 0.989 | [24] 0.993 | [25] 1.05 | [26] 1 | [27] 0.897

O=C(Nc1cccc2ccccc12)c1ccccc1O
inactive: [3] 0.93 | locus YFR019W, strain FAB1, hits give low values 0.781 | locus YHR205W, strain SCH9, hits give low values 0.687 | locus YJL128C, strain PBS2, hits give low values 0.823 | locus YJR066W, strain TOR1 (second series), hits give low values 0.645 | locus YPR106W, strain ISR1, hits give low values 0.896 | locus YPR111W, strain DBF20, hits give low values 0.884
active: locus YAR019C, strain CDC15, hits give low values 0.848 | locus YBL105C, strain PKC1, hits give low values 0.862 | locus YBR135W, strain CKS1, hits give low values 0.85 | locus YBR136W, strain MEC1, hits give low values 0.834 | locus YBR160W, strain CDC28, hits give low values 0.872 | locus YDL017W, strain CDC7, hits give low values 0.866 | locus YDL028C, strain MPS1, hits give low values 0.816 | locus YDL108W, strain KIN28, hits give low values 0.827 | locus YDL132W, strain cdc53, hits give low values 0.834 | locus YDL214C, strain PRR2, hits give low values 0.563 | locus YDR052C, strain DBF4, hits give low values 0.83 | locus YDR054C, strain cdc34, hits give low values 0.842 | locus YDR226W, strain ADK1, hits give low values 0.856 | locus YDR477W, strain SNF1, hits give low values 0.563 | locus YER123W, strain YCK3, hits give low values 0.432 | locus YER133W, strain GLC7, hits give low values 0.524 | locus YFL009W, strain cdc4, hits give low values 0.837 | locus YFL029C, strain CAK1, hits give low values 0.845 | locus YFR003C, strain YPI1, hits give low values 0.854 | locus YFR028C, strain CDC14, hits give low values 0.846 | locus YGR040W, strain KSS1, hits give low values 0.557 | locus YGR052W, strain FMP48, hits give low values 0.556 | locus YGR092W, strain DBF2, hits give low values 0.324 | [8] 0.505 | locus YHR079C, strain IRE1, hits give low values 0.405 | locus YHR082C, strain KSP1, hits give low values 0.576 | locus YIL147C, strain SLN1, hits give low values 0.831 | locus YJL095W, strain BCK1, hits give low values 0.488 | locus YJL157C, strain FAR1, hits give low values 0.492 | locus YJR016C, strain ILV3, hits give low values 0.852 | locus YJR066W, strain TOR1, hits give low values 0.479 | locus YKL048C, strain ELM1, hits give low values 0.768 | locus YKL067W, strain YNK1, hits give low values 0.555 | locus YKL101W, strain HSL1, hits give low values 0.585 | locus YKL193C, strain SDS22, hits give low values 0.843 | locus YKL203C, strain TOR2, hits give low values 0.572 | locus YLR113W, strain HOG1, hits give low values 0.327 | locus YLR133W, strain CKI1, hits give low values 0.595 | locus YLR403W, strain SFP1, hits give low values 0.552 | locus YML070W, strain DAK1, hits give low values 0.519 | locus YMR001C, strain CDC5, hits give low values 0.838 | locus YMR205C, strain PFK2 (second series), hits give low values 0.53 | locus YMR277W, strain FCP1, hits give low values 0.839 | locus YNL006W, strain LST8, hits give low values 0.858 | locus YNL020C, strain ARK1, hits give low values 0.529 | locus YNL161W, strain CBK1, hits give low values 0.864 | locus YNL183C, strain NPR1, hits give low values 0.443 | locus YNL207W, strain RIO2, hits give low values 0.834 | locus YNL222W, strain SSU72, hits give low values 0.847 | locus YNL307C, strain MCK1 (second series), hits give low values 0.571 | locus YOL078W, strain AVO1, hits give low values 0.847 | locus YOL136C, strain PFK27, hits give low values 0.533 | locus YOR061W, strain CKA2, hits give low values 0.608 | locus YOR119C, strain RIO1, hits give low values 0.549 | locus YOR231W, strain MKK1, hits give low values 0.426 | locus YOR329C, strain SCD5, hits give low values 0.857 | locus YPL031C, strain PHO85, hits give low values 0.526 | locus YPL153C, strain RAD53, hits give low values 0.52 | locus YPL204W, strain HRR25, hits give low values 0.52 | locus YPL209C, strain IPL1, hits give low values 0.86 | locus YPL256C, strain CLN2, hits give low values 0.547 | locus YPR025C, strain CCL1, hits give low values 0.855 | strain NNK1, hits give low values 0.87 | strain TSCII, hits give low values 0.833

O=C(Nc1ccccc1)Nc1ccc(C(F)(F)F)cc1Br
active: [14] 0.728 | [19] 0.54 | [22] 0.799 | locus YOL006C, strain TOP1, hits give low values 0.722
inactive: [1] 0.968 | [2] 0.985 | [3] 1.04 | [4] 0.967 | [5] 0.957 | [6] 0.981 | [7] 0.948 | [8] 0.749 | [9] 0.941 | locus YJL187C, strain SWE1, hits give low values 0.943 | [10] 0.926 | [11] 0.906 | [12] 0.843 | [13] 0.969 | [15] 0.948 | [16] 0.957 | [17] 0.99 | [18] 0.917 | [20] 0.957 | [21] 0.979 | [23] 0.995 | [24] 0.887 | [25] 0.842 | [26] 0.885 | [27] 0.878

NC(=NCCCC(N)C(=O)O)N[N+](=O)[O-] (stereo not given)
inactive: locus YAL040C, strain CLN3, hits give low values 0.999 | locus YCL061C, strain MRC1 (second series), hits give low values 1 | locus YDR363W, strain ESC2, hits give low values 1.03 | locus YER002W, strain NOP16, hits give low values 1 | locus YGR229C, strain SMI1, hits give low values 1.02 | [11] 1.02 | [18] 1 | [19] 1 | [20] 1.02 | locus YNL175C, strain NOP13, hits give low values 1 | locus YNL197C, strain WHI3, hits give low values 1.01 | locus YNL224C, strain SQS1, hits give low values 1.01 | locus YOR083W, strain WHI5 (second series), hits give low values 1.02
